Consider nine molecules from PubChem BioAssay (NCATS).

Inconclusive results are not listed. Activity calls are given as the source filed them. Unless noted, calls follow the shape of the dose curve; as a rule, active = well fitted curve in the direction sought with a large enough effect; inconclusive = small, poorly fitted or top-dose-only effect, or another doubt; inactive = no such curve, though single readings can be large; an effect the other way counts as inactive or inconclusive.

A short description of test [1]: qHTS Assay for Lipid Storage Modulators (AID 1519; calls by dose curve; as to activity change, negative = inhibition: % is scaled to controls: 0 for no effect and ±100 for the full control effect). As to conditions: Drosophila S3 cells, BODIPY lipid droplet/cell ratio, laser cytometry, cells loaded with oleic acid; for activity change, negative = inhibition: at 57.5 µM (top of the series). An outline of the steps: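 Cells seeded at 5,000 per well were treated with compounds over a concentration series and loaded with oleic acid (400 uM, as added). Lipid droplet fluorescence (488 nm excitation, 500-530 nm channel) was read by laser-scanning cytometry and normalized to 20 uM Triacsin C.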

Test [2] deals with ATP-dependent 6-phosphofructokinase (Trypanosoma brucei brucei) (UniProt O15648). Description: qHTS Assay to Find Inhibitors of T. brucei phosphofructokinase: hit validation (AID 492961).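 Also: luminescence reports ADP formed as PFK phosphorylates fructose-6-phosphate with ATP; % is scaled to controls: 0 for no effect and ±100 for the full control effect.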 As to conditions: T. brucei PFK, ADP-Glo luminescence; series mostly up to 24.3 µM. The procedure, abridged: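 Reaction: 0.1 M triethanolamine pH 8.0, 5 mM MgCl2, F6P 0.5 mM, ATP 0.1 mM, PFK 1.25 nM, 45 min RT. Read-out: ADP-Glo luminescence. Analysis: concentration-response fits, classed by r2 and efficacy.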
Sequence of ATP-dependent 6-phosphofructokinase (Trypanosoma brucei brucei) (O15648 whole entry, looked up): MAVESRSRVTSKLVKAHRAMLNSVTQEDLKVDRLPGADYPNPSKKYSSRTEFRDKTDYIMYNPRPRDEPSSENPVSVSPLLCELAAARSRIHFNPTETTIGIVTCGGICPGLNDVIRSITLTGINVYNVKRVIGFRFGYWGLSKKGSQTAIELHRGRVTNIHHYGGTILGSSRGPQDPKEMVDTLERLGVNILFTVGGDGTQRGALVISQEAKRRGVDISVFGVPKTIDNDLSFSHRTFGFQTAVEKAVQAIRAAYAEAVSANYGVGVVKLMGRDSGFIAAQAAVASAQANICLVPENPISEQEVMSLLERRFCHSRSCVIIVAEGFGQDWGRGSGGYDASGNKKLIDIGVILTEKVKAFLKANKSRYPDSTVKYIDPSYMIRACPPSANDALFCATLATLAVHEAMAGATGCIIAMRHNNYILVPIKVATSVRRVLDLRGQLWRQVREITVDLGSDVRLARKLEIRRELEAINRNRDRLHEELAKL
Background: Quantitative high-throughput screening tests each substance at several concentrations.

Test [3] addresses Ubiquitin carboxyl-terminal hydrolase 1 (Homo sapiens) (UniProt O94782). Description: Inhibitors of USP1/UAF1: Pilot qHTS (AID 504865). Also: nearly all actives have a fitted effect of over 35% in size. Also: potency is read from the fitted curve at half-maximal effect.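 As to activity change, negative = inhibition: rhodamine fluorescence freed from ubiquitin-rhodamine substrate followed over time; top concentration of the series differs between compounds; % is scaled to controls: 0 for no effect and ±100 for the full control effect.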 The settings on record: purified USP1/UAF1, Ub-rhodamine cleavage fluorescence; series mostly up to 114 µM. An outline of the steps: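 Kinetic fluorescence assay: 1nM USP1/UAF1, 15 min compound preincubation, then 150nM Ub-Rho; 480/540 nm.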
Test [4] deals with Luciferin 4-monooxygenase (Photinus pyralis) (UniProt P08659). Description: Biochemical firefly luciferase enzyme assay for NPC (AID 624030). Also: nearly all actives have a fitted effect of over 70% in size. Also: potency is read from the fitted curve at half-maximal effect.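 As to activity change, negative = inhibition: purified P. pyralis luciferase at 10 nM with luciferin and ATP substrate; 0% = DMSO and -100% = full luciferase inhibition by PTC124 control.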 As to conditions: purified P. pyralis luciferase, luminescence, 5 min; series mostly up to 24.9 µM. An outline of the steps: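 Counter-screen for direct inhibition of the luciferase enzyme by approved-drug library compounds, run at 10 nM enzyme in 50 mM Tris acetate (final). Luminescence was read within 5 min of enzyme-buffer addition and normalized to PTC124 versus DMSO (0%).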
Sequence of Luciferin 4-monooxygenase (Photinus pyralis) (P08659 whole entry, looked up): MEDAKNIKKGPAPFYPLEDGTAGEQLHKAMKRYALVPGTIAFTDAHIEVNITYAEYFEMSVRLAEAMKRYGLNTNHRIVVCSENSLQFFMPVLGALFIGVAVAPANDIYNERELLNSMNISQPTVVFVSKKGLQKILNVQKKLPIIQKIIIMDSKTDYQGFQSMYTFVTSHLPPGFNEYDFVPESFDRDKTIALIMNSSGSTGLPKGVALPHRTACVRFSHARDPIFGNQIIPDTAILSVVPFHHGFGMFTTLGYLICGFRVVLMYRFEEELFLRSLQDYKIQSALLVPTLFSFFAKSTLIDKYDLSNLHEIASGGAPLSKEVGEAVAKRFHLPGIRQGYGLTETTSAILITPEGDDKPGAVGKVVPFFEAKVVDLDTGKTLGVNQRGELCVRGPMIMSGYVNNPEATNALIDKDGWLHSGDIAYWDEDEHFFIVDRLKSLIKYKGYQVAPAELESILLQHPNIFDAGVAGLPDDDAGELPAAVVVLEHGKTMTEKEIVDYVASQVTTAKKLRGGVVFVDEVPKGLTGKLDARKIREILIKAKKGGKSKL

Test [5] in a line: qHTS profiling for inhibitors of Plasmodium falciparum proliferation (AID 504749).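 Also: 0% = DMSO vehicle and full inhibition = artemisinin control; nearly all actives have a fitted effect of over 60% in size.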 The settings on record: P. falciparum in erythrocytes, SYBR Green DNA, 72 h, at 28.7 µM (top of the series). The procedure, abridged: (§1)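 P. falciparum-infected erythrocytes (0.3% parasitemia, 2.5% hematocrit final) were exposed to compounds for 72 h at 37 C in 5% CO2, then lysed with SYBR Green buffer overnight at room temperature; parasite DNA fluorescence was normalized to artemisinin and DMSO controls.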

Another test concerns 3D7. The description is as above. The settings on record: P. falciparum in erythrocytes, SYBR Green DNA, 72 h; series mostly up to 12.8 µM. The procedure, abridged:
as §1

The next test deals with C2A. The test is described as above. As to conditions: P. falciparum in erythrocytes, SYBR Green DNA, 72 h; series mostly up to 12.8 µM. The procedure, abridged: as §1
The test system of another test is CP201. The test is described as above. The settings on record: P. falciparum in erythrocytes, SYBR Green DNA, 72 h; series mostly up to 12.8 µM. An outline of the steps: as §1
The test system of the next test is CP211. The test is described as above. As to conditions: P. falciparum in erythrocytes, SYBR Green DNA, 72 h; series mostly up to 12.8 µM. The procedure, abridged: as §1
The next test concerns CP237. Described as above. As to conditions: P. falciparum in erythrocytes, SYBR Green DNA, 72 h; series mostly up to 12.8 µM. The procedure, abridged: as §1
The test system of the next test is CP252. The test is described as above. As to conditions: P. falciparum in erythrocytes, SYBR Green DNA, 72 h; series mostly up to 12.8 µM. The procedure, abridged: as §1
Another test concerns CP262. The test is described as above. As to conditions: P. falciparum in erythrocytes, SYBR Green DNA, 72 h; series mostly up to 12.8 µM. The procedure, abridged: as §1
The next test deals with CP268. Described as above. As to conditions: P. falciparum in erythrocytes, SYBR Green DNA, 72 h; series mostly up to 12.8 µM. The procedure, abridged: as §1
A further test concerns CP305. The test is described as above. The settings on record: P. falciparum in erythrocytes, SYBR Green DNA, 72 h; series mostly up to 12.8 µM. An outline of the steps: as §1
The subject of the next test is CP315. The test is described as above. As to conditions: P. falciparum in erythrocytes, SYBR Green DNA, 72 h; series mostly up to 12.8 µM. The procedure, abridged: as §1
The test system of another test is CP329. The test is described as above. The settings on record: P. falciparum in erythrocytes, SYBR Green DNA, 72 h; series mostly up to 12.8 µM. An outline of the steps: as §1
The test system of another test is HB3. Described as above. The settings on record: P. falciparum in erythrocytes, SYBR Green DNA, 72 h; series mostly up to 12.8 µM. An outline of the steps:
as §1

Another test deals with JCK. The description is as above. As to conditions: P. falciparum in erythrocytes, SYBR Green DNA, 72 h; series mostly up to 12.8 µM. The procedure, abridged:
as §1

Another test relates to PAD. Described as above. As to conditions: P. falciparum in erythrocytes, SYBR Green DNA, 72 h; series mostly up to 12.8 µM. An outline of the steps: as §1
The test system of another test is PC49. The description is as above. The settings on record: P. falciparum in erythrocytes, SYBR Green DNA, 72 h; series mostly up to 12.8 µM. An outline of the steps:
as §1

Where [6] appears, read: measured here: cell count channel max response.
[7] abbreviates: measured here: lipid channel max response.

Sequence of Ubiquitin carboxyl-terminal hydrolase 1 (Homo sapiens) (O94782 whole entry, looked up): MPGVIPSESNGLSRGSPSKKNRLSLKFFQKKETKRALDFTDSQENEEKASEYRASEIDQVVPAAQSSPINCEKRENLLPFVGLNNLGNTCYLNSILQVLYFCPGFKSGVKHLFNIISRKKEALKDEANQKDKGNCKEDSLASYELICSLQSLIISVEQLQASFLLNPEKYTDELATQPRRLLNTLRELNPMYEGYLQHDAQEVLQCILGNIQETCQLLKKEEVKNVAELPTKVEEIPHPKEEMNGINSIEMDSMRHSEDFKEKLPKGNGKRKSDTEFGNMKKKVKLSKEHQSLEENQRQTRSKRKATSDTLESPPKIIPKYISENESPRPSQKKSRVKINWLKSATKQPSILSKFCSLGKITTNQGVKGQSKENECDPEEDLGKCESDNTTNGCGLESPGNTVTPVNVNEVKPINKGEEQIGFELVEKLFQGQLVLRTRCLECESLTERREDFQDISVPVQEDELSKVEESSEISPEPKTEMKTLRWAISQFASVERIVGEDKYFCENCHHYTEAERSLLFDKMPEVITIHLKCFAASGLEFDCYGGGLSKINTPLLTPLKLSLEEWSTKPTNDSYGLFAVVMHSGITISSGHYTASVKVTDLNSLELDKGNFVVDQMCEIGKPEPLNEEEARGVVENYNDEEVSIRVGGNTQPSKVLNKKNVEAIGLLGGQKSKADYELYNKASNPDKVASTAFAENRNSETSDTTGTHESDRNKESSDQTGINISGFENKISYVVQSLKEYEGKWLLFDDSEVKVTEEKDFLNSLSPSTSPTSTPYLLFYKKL

Turning to `CN(C)CCCOC1C(C(O)CO)OC2OC(C)(C)O[C@@H]21` (some centres not stated), the activity change, negative = inhibition in [1] is 4.25% (inactive). For the same molecule, the max response was 11.4% in test [1] (setting [6]) and 18.7% in [1] (setting [7]). Moreover, in test [2], the molecule was classed as inactive. For the same molecule, the Potency entry (in test [3]; in test [4]; with 3D7; with C2A; in the test with CP201; in the test on CP211) was “inactive” in each case. The Potency result with CP237, with CP252, in the test on CP262, in the test on CP268, in the test on CP305 and with CP315 was “inactive” in each case. The Potency entry in the test on CP329, with HB3, with JCK, in the test on PAD and with PC49 was “inactive” throughout. Moreover, the activity, negative = inhibition was 6.96% (inactive) in [5] (parasite line A) and 11.3% (inactive) in test [5] (parasite line B).

`O=c1[nH]c(=O)n([C@@H]2O[C@H](CO)[C@@H](O)[C@H]2O)cc1F`: the activity change, negative = inhibition in [1] is -3.28% (inactive). Also, the max response was 0.66% in test [1] (setting [6]) and -5.85% in test [1] (setting [7]). Further, in test [3], the Potency entry is “inactive”.

As for `COc1ccc(-c2cc(=O)c3c(O)cc(O[C@H]4OC(COC5OC(C)C(O)C(O)[C@H]5O)C(O)C(O)C4O)cc3o2)cc1O` (some centres not stated), in test [1], the activity change, negative = inhibition was 5.51% (inactive). The max response in [1] (setting [6]) was 6.56%; in test [1] (setting [7]) it was 15.8%. Moreover, the Potency result (in [4]; in the test with 3D7; with C2A; with CP201; with CP211; in the test with CP237) was “inactive” in each case. The Potency result in the test on CP252, in the test on CP262, with CP268, in the test on CP305, in the test with CP315 and with CP329 was “inactive” throughout. Also, the Potency entry in the test with HB3, with JCK, in the test on PAD and with PC49 was “inactive” throughout. For the same molecule, the activity, negative = inhibition in test [5] (parasite line A) was 15% (inactive); in test [5] (parasite line B), 23.4% (inactive).

Consider `C=Cc1c(C)/c2[n-]/c1=C\c1[n-]c(c(CC)c1C)/C=c1\[n-]c3c(c1C)C(=O)C(C(=O)[O-])C=3c1[n-]c(c(C)c1CCC(=O)[O-])\C=2.[Cu].[Na+].[Na+]` (configuration not stated), for which, in test [1], the activity change, negative = inhibition is 23.5% (inactive). In addition, the values for the max response in test [1] (setting [6]) and in [1] (setting [7]) were -5.82% and 20.1%, respectively. Besides, the results for the Potency in [3] and in test [4] were 20 µM (active) and 32.2 µM (active), respectively. The activity, negative = inhibition in test [5] (parasite line A) was -17.5% (inactive). Further, the Potency entry in the test on 3D7, with C2A, in the test on CP201, in the test with CP211, with CP262 and with CP268 was “inactive” throughout. Besides, the Potency entry in the test with CP305, with CP329, in the test on JCK and in the test on PC49 was “inactive” throughout.

Consider `COC1OC2COC(c3ccccc3)OC2C(O)C1O` (configuration not stated), for which the activity change, negative = inhibition in test [1] is 1.99% (inactive). The max response was determined as 4.47% in test [1] (setting [6]) and 4.04% in [1] (setting [7]). Moreover, in test [3], the Potency result is “inactive”.

As for `O=c1ccn([C@H]2C[C@H](O)[C@@H](CO)O2)c(=O)[nH]1`, the activity change, negative = inhibition in [1] is 5.4% (inactive). The values for the max response in test [1] (setting [6]) and in test [1] (setting [7]) were 9.77% and 16.3%, respectively. Moreover, the Potency entry in test [3] was “inactive”.

Regarding `OCC1OC(Oc2cccc3cccnc23)C(O)C(O)C1O` (configuration not stated), the activity change, negative = inhibition in test [1] was -4.73% (inactive). Also, the results for the max response in [1] (setting [6]) and in test [1] (setting [7]) were -12.4% and -14.1%, respectively. Also, in test [3], the Potency result is “inactive”.

With `NC(=O)NCCC[C@H](N)C(=O)O`, the activity change, negative = inhibition in test [1] was -0.41% (inactive). In addition, the max response in test [1] (setting [6]) is -16.4%; in test [1] (setting [7]), -15.2%. Moreover, the Potency entry in [3] is “inactive”.

As for `CC1(C)S[C@H]2C(NC(=O)[C@@H](N)c3ccc(O)cc3)C(=O)N2[C@@H]1C(=O)O` (some centres not stated), the activity change, negative = inhibition in test [1] was 9.47% (inactive). Also, the max response in test [1] (setting [6]) was 17.1%; in test [1] (setting [7]), 32.6%. The call in test [2] was inactive. For the same molecule, the Potency result (in [3]; in test [4]; in the test on 3D7; in the test on C2A; in the test on CP201; with CP211) was “inactive” in each case. Also, the Potency entry in the test with CP237, with CP252, with CP262, in the test with CP268, in the test with CP305 and in the test with CP315 was “inactive” in each case. Besides, the Potency result with CP329, in the test on HB3, with JCK, in the test with PAD and in the test with PC49 was “inactive” in each case. Moreover, the activity, negative = inhibition in test [5] (parasite line A) is -0.804% (inactive).
